Only some compounds are listed: those with a hit (about 11% of all), similar ones and a draw of the others.
ALDH1A1 block: inhibitors of human aldehyde dehydrogenase 1A1 | 220,000 tested, 7.3% active | AID 1030 | Potency, µM (top dose mostly 75.3 µM), without a hit: at the top dose activity, negative = inhibition, actives largely listed as inhibitors | Purified ALDH1A1, NADH fluorescence, propionaldehyde substrate;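 note: potency is the fitted concentration of half-maximal effect; plate controls were no enzyme wells and a reference inhibitor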
PNC assembly inh: inhibitors of perinucleolar compartment assembly; activity change (PNC), negative = inhibition, % at 10 µM; PC3M PTB-GFP, PNC prevalence imaging, 16 h; active compounds read low; AID 2417; 140,000 tested, 3.1% active;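 active = readout at or below -70, meaning at least 70% loss of cells showing the perinucleolar compartment, a nuclear body marking cancer cells; inconclusive = readout between -30 and a set limit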;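 note: plate controls were DMSO wells for no effect and camptothecin positive control wells for full effect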
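PC3M cells stably expressing PTB-GFP, 750–1000 cells/well, treated 16 h at 37 °C with compound (23 nl of library stock), in duplicate. After paraformaldehyde fixation and Hoechst stain, imaged at 20x; PNC prevalence scored by image analysis.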
HPGD block: inhibitors of human 15-hydroxyprostaglandin dehydrogenase (HPGD); P15428; purified HPGD, NADH fluorescence kinetic, PGE2 substrate; Potency, µM, inactives show top-dose activity change, negative = inhibition, actives largely listed as inhibitors; 150,000 tested, 4.3% active; AID 894; note: potency is the fitted concentration of half-maximal effect
Target sequence (P15428 whole entry, looked up): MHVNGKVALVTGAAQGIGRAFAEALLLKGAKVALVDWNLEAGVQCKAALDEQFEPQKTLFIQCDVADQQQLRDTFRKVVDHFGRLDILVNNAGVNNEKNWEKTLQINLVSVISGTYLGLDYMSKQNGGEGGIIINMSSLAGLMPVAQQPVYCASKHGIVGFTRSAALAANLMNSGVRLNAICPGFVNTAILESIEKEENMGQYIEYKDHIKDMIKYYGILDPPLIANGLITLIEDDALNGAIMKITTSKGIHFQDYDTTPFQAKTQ
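NADH formation kinetics: reaction with 30 uM PGE2 and 1 mM NAD+ (final), 20 nM enzyme, Tris-HCl pH 8 with Tween 20, after 15 min compound preincubation at room temperature. Fluorescence change, last versus first of five reads.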
Numbers without * were called inactive; i = inactive; ? = inconclusive; . = no result given; ! = not confirmed by another sample; [ ] = remark or other dose. Unless noted, calls come from the whole dose curve; as a rule, active = well fitted inhibition curve with a large enough effect (not every such curve was filed as active); inconclusive = small, poorly fitted or top-dose-only effect, or another doubt; inactive = no such curve, though single readings can be large or run the other way. Unless noted, % is set by controls: 0 for no effect and ±100 for the full control effect.

SMILES | ALDH1A1 block | PNC assembly inh | HPGD block
O=C(O)Cn1cc(/C=C2\C(=O)NC(=O)N(Cc3ccco3)C2=O)c2ccccc21 | 8.91µM* | . | .
CC(C)(C)OOC(C)(C)C | -4.1% | . | -6.9%
COC(=O)c1ccccc1N | ? | . | -17.0%
C=CCN1C(=O)C2(C(C(=O)OCC)=C(N)Oc3ccccc32)C2=C1CCCC2=O (configuration not stated) | 3.98µM* | ? | -6.0%
N#CCCn1cc(C(=O)O)c(-c2cccc([N+](=O)[O-])c2)n1 | -12.0% | . | .
COc1ccc2c3c1O[C@H]1C[C@H](O)C=C[C@@]31CCN(C)C2 | 4.9% | . | -4.4%
CC(=O)c1ccc(-c2ccccc2)cc1 | 6.1% | -88.1* | -14.1%
O=C(c1cnn2c(C(F)(F)F)cc(-c3ccccc3)nc12)N1CCC2(CC1)OCCO2 | ? | -6.2 | -13.1%
Cn1cccc1/C=C1/C(=O)NC(=O)N(Cc2ccccc2)C1=O | ? | 0.7 | -21.4%
CN1CCCC1c1cccnc1 (configuration not stated) | 1.7% | . | 3.2%
NC(=S)N/N=C/c1coc2ccccc2c1=O | 14.1µM* | -4.6 | -18.8%
CCOc1ccccc1OCCCCN1CCCC1 | 22.4µM* | 30.5 | -7.6%
COc1ccc(N=Nc2c(O)[nH]c(=S)[nH]c2=O)cc1 | -2.9% | . | .
CC(=O)OC1C[C@@]2(C)C(c3ccoc3)C[C@H]3O[C@@]32[C@@]2(C)C(=O)C(O)=C3C(C)(C)C(=O)C=C[C@]3(C)C12 (some centres not stated) | -2.5% | . | -4.2%
CC(Cc1cccc(C(F)(F)F)c1)NCCCc1ccccc1 (configuration not stated) | -12.3% | . | .
C[C@@]12CC[C@H](O)C[C@@H]1CC[C@H]1[C@H]2CC[C@@]2(C)[C@@H](C3=CC(=O)OC3)CC[C@]12O | 8.7%[20.9 µM] | . | -5.4%
C[C@@H]1OC(=O)[C@H]2C[C@H]3CCCC[C@@H]3[C@@H](/C=C/[C@H]3CCC[C@H](C)N3C)[C@@H]12 | -6.4% | . | .
O=S(=O)(Cl)c1ccccc1 | ? | . | -11.2%
O=C1OC(c2cc(I)c(O)c(I)c2)(c2cc(I)c(O)c(I)c2)c2ccccc21 | -4.2% | . | 11.2µM*
O=C(O)c1cc(N=Nc2ccc([As](=O)(O)O)cc2)ccc1O | 2.3%[13.5 µM] | . | -11.9%
CC1=NN(c2ccccc2)C(=O)C1/C=C1/C(=O)NC(=O)N(c2cccc(C)c2)C1=O (configuration not stated) | 2.6% | ? | -15.1%
COCC#CCN1CCCCC1c1cccnc1 (configuration not stated) | 3.1% | . | -6.0%
Nc1ccccc1-c1ccccc1 | ? | . | -11.7%
CCN(CC)c1ccc(/C=C2\C(=O)NC(=O)N(Cc3ccco3)C2=O)cc1 | 0.501µM* | -29.7 | 15.8µM*
O=c1[nH]c(=O)n(CC2CCCO2)c(O)c1/C=C1\C=Nc2ccccc21 (configuration not stated) | 14.1µM* | ? | -24.2%
SMILES | ALDH1A1 block | PNC assembly inh | HPGD block
Cc1cccc(NC(=O)N[C@@H]2N=C(c3ccccc3)c3ccccc3N(CC(=O)c3ccccc3C)C2=O)c1 | 8.7% | . | -12.1%
COc1ccc(N=C(C)c2c(O)n(C)c(=O)n(C)c2=O)c(OC)c1 | -1.1% | 8.4 | -26.2%
COc1ccc(CCn2c(O)c(C=NCCN3CCCCC3)c(=O)[nH]c2=O)cc1OC | -6.8% | -0.7 | -8.8%
Cc1cc(C)cc(N2C(=O)NC(=O)/C(=C\c3cc(C)n(C)c3C)C2=O)c1 | -2.2% | . | .
CCC(=Nc1ccc(OC)cc1OC)c1c(O)[nH]c(=O)[nH]c1=O | -4.2% | -95.5* | 25.1µM*
Clc1ccc(C2CC3CCC2N3)cn1 (configuration not stated) | -10.0% | . | ?
CN1C(=O)C(=Cc2ccc(N3CCCCCC3)o2)C(=O)N(C)C1=S | ? | 4.0 | -14.7%
C=C(C)C1CCC(C)=CC1c1c(O)cc(O)cc1CCCCC (configuration not stated) | -12.8% | . | -4.3%
COc1cc2c(cc1OC)[C@]13CC[N@+]4(C)CC5=CCO[C@H]6CC(=O)N2[C@@H]1C6[C@@H]5C[C@]34O (some centres not stated) | 16.1%[13.5 µM] | . | -1.0%
Cc1cc(/C=C2\C(=O)NC(=O)N(C)C2=O)c(C)n1-c1ccc2c(c1)OCO2 | ? | -15.0 | -19.7%
CSSC | 2.8% | . | -5.1%
NC1(P(=O)(O)O)CCCCC1 | 3.7%[13.5 µM] | . | -9.9%
C[C@]12CCC3C(C=CC4=CC(=O)CC[C@]43C)C1CC[C@]2(O)CCC(=O)O (some centres not stated) | 7.6% | . | -17.5%
COC(=O)N1CCN(C(=O)Cc2ccc(Cl)c(Cl)c2)[C@H](CN2CCCC2)C1 | -6.2% | . | -5.6%
C=CCn1c(O)c(C(C)=Nc2ccc(C(=O)OCC)cc2)c(=O)[nH]c1=O | 31.6µM* | 17.3 | -28.4%
COc1ccc(N=Cc2c(O)n(CC3CCCO3)c(=O)[nH]c2=O)cc1 (configuration not stated) | ? | 47.1 | ?
Cc1ccc(Sc2ccc(C=C3C(=O)N(C)C(=O)N(C)C3=O)o2)cc1 | 4.47µM* | . | .
COC(=O)NC(=S)Nc1ccccc1NC(=S)NC(=O)OC | 10µM* | . | -14.7%
Cc1ncc([N+](=O)[O-])n1CCN=[N+]=[N-] | 9.2%[13.5 µM] | . | -0.6%
Cc1ccc(C[N+](C)(C)C)o1 | -16.8% | . | 2.7%
CN1C(=O)CCS(=O)(=O)[C@H]1c1ccc(Cl)cc1 | 3.8% | . | -0.1%
Cc1c(O)c(O)cc2c1CC=C1[C@]3(C)CC[C@]4(C)CC[C@@](C)(C(=O)O)CC4[C@]3(C)CC[C@]12C (some centres not stated) | -5.5% | . | 17.8µM*
COc1ccc(N2C(=O)NC(=O)/C(=C\c3ccccc3[N+](=O)[O-])C2=O)cc1 | 18.9µM* | . | .
C=CCN(c1ccc(C(=O)N(CC)CC)cc1)S(C)(=O)=O | -3.5% | -23.2 | -21.5%
[O-]/[N+](=C/c1cccnc1)c1ccc(Br)cc1 | 1.78µM* | -8.8 | -18.0%
SMILES | ALDH1A1 block | PNC assembly inh | HPGD block
Cc1ccc(-c2nn(C)c(=O)c3ccccc23)cc1CNC(=O)/C=C/c1ccccc1 | 22.4µM* | ? | ?
Nc1nnnn1CCO | -0.3%[13.5 µM] | . | -4.2%
CC(C)c1cc2c(c(O)c1O)[C@]1(C(=O)O)CCCC(C)(C)C1CC2 (some centres not stated) | 15.8µM* | . | 3.16µM*
S=c1[nH]nc(-c2ccco2)n1Cc1ccccc1 | i | 20.1 | ?
N[C@@]1(C(=O)O)CC[C@H](C(=O)O)C1 | -8.6% | . | 2.8%
CC(C)C(CCN1C(=O)c2ccccc2C1=O)c1ccco1 (configuration not stated) | 22.4µM* | 44.8 | -15.9%
NC(Cn1ccc(=O)[nH]c1=O)C(=O)O (configuration not stated) | 11.4% | . | -5.1%
COc1ccc(C(=O)O[C@H]2CC[C@@]3(C)[C@H]4CC[C@H]5[C@]3(C[C@]3(O)[C@H]6CN7C[C@H](C)CC[C@H]7[C@](C)(O)[C@]6(O)[C@H](O)C[C@]53O)O[C@]24O)cc1OC | 9.3%[13.5 µM] | . | -2.6%
Cn1c2c(c3ccccc31)CCNCC2 | -8.6% | . | -26.8%
CCC12C=CCN3CCC4(c5ccc(OC)cc5N(C)C4[C@@](O)(C(=O)OC)C1OC(C)=O)C32 (some centres not stated) | -4.7% | . | -7.4%
CCCCNC(=O)n1c(NC(=O)OC)nc2ccccc21 | ? | . | -5.9%
COc1ccc(-c2nc(CSCC(=O)N3CCC4(CC3)OCCO4)c(C)o2)cc1OC | ? | 4.1 | ?
CCCCCCCCOC(=O)c1ccccc1C(=O)OCCCCCCCC | 25.1µM* | . | -10.1%
Cc1[nH]c2ccc(Cl)cc2c1C1=CCNCC1 | 10.4% | . | -3.1%
Cc1cccc(NC(=O)c2cccc(NS(=O)(=O)c3ccc(Cl)cc3)c2)c1 | ? | -4.6 | 12.6µM*
Cn1cc(C(=O)C(=O)N[C@H]2CN3CCC2CC3)c2ccccc21 | -0.8% | . | -7.7%
